Measurements published in the supplement of paper PMC6555819.

Tests used:
Test in all cases: PBM binding z-score (relative to random genomic background probes); higher = stronger binding; sequences stand for … in GC…GCGATTGACAGCGTAGAATGAAGG
[1] = tested on: FXR:RXRa (NR concentration 270 nM, RXRa partner concentration 90 nM)
How it was run: (§1)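 Probes were double-stranded and carried 34-nt variable regions with direct-repeat seeds, single-nucleotide variants, half-site ablations and random human genomic background sequences, printed on custom Agilent 4×180K protein-binding microarrays. Arrays were incubated 1 h with ligand-free nuclear receptor dimers in PBS pH 7.4, 2% milk, 0.02% Triton X-100, 1 mM DTT, 0.2 mg/mL BSA and 0.4 mg/ml salmon testes DNA. Antibodies against each partner (one per run) detected binding, and scanned fluorescence was regression-normalized. Binding z-scores use the random background probes as reference.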

[2] = tested on: LXRa:RXRa (NR concentration 270 nM, RXRa partner concentration 90 nM)
How it was run: as §1

[3] = tested on: LXRa homodimer (NR concentration 270 nM)
How it was run: as §1

[4] = tested on: LXRb:RXRa (NR concentration 270 nM, RXRa partner concentration 90 nM)
How it was run: as §1

[5] = tested on: LXRb homodimer (NR concentration 270 nM)
How it was run: as §1

[6] = tested on: PPARa:RXRa (NR concentration 270 nM, RXRa partner concentration 90 nM)
How it was run: as §1

[7] = tested on: PPARg:RXRa (NR concentration 180 nM, RXRa partner concentration 90 nM)
How it was run: as §1

[8] = tested on: PPARg:RXRa 270nM:90nM, anti-RXR (NR concentration 270 nM, RXRa partner concentration 90 nM)
How it was run: as §1

[9] = tested on: PPARg:RXRa 30nM:10nM, anti-RXR (NR concentration 30 nM, RXRa partner concentration 10 nM)
How it was run: as §1

[10] = tested on: PPARg:RXRa 90nM:30nM, anti-RXR (NR concentration 90 nM, RXRa partner concentration 30 nM)
How it was run: as §1

Row | Sequence | PBM binding z-score [1] | PBM binding z-score [2] | PBM binding z-score [3] | PBM binding z-score [4] | PBM binding z-score [5] | PBM binding z-score [6] | PBM binding z-score [7] | PBM binding z-score [8] | PBM binding z-score [9] | PBM binding z-score [10]
1 | GGGACGAGGGCAAGTTGATAGCAGAGTTTGATGG | 1.19 | 0.762 | 0.0189 | 1.18 | 0.857 | 1.42 | 1.09 | 1.2 | 0.448 | 0.913
2 | CCTTAAGGGTCAAGGTTATAGCACGGGTGGTACG | 7.56 | 5.38 | 1.06 | 4.67 | 0.683 | 5.86 | 5.81 | 5.97 | 2.96 | 4.78
3 | TTACCAAGGTGAAGGTCGTAGATCCCTCTGTAGA | 0.719 | 0.647 | -0.474 | 0.573 | -0.742 | 2.43 | 3.49 | 3.86 | 2.16 | 3.43
4 | CGTCAAAGTTCAACTAAGGTAAGGTAAAGCACGC | 7.07 | 6.11 | 4.02 | 3.87 | 1.73 | 5.14 | 5.27 | 5.34 | 2.26 | 4.31
5 | TGGCCTAGGTCATTGGGCCAGTATAGTACGCATC | 4.33 | 2.98 | -0.242 | 1.44 | -0.839 | 3.79 | 3.3 | 3.34 | 0.438 | 2.2
6 | TAGCCTAGGTCATTGGGCCAGTATCGTACGCATC | 4.61 | 3.37 | 0.842 | 2.55 | 0.185 | 3.85 | 3.26 | 3.52 | 0.601 | 2.34
7 | TCTGCTAGGTCAGTTGGTCAGGTAACGAGCTGCC | 1.03 | 0.456 | -0.298 | 0.248 | 0.236 | 1.48 | 0.452 | 1.74 | 1.15 | 1.3
8 | GCTAGTTGGTCAGTAAAAGGTCACAGACCGGTCG | 3.72 | 4.57 | 4.2 | 4.1 | 0.607 | 5.07 | 3.41 | 4.95 | 2.71 | 4.5
9 | ATCTCTACGTAAGACTCAGTTCAGTGAAGAACGC | 0.165 | 0.16 | 0.552 | 0.484 | 0.986 | 0.0277 | 0.265 | 0.146 | 0.213 | 0.131
10 | CCTACTGGGCCAAAAAGGTCATTGAGGCCGATAA | 3.73 | 4.24 | 2.98 | 4.11 | 0.134 | 4.69 | 3.3 | 3.92 | 1.27 | 3
11 | ATCGCTAGGTAACAAGTTCAGTGAAAGAGAGGAC | -0.045 | 0.0443 | -0.0365 | -0.0294 | -0.328 | 0.506 | 0.393 | 0.468 | -0.139 | 0.219
12 | AGAATGAGGCTACCAAAGATCAGGGAAACGCTTG | -0.398 | 0.883 | -0.337 | -0.482 | -1.07 | 0.361 | 0.85 | 0.0255 | -0.0527 | 0.1
13 | CAAACTAGGTCACCTGAAGGTCAAAGTCCGCATG | 5.8 | 5.89 | 5.41 | 5.04 | 1.6 | 5.79 | 9.15 | 7.17 | 5.48 | 7.17
14 | AGTCAAAGTTCATCTAGGTAACGTAGGATATGCT | 6.48 | 6.18 | 5.41 | 3.66 | 1.7 | 4.7 | 6.41 | 6.28 | 3.31 | 5.55
15 | TATTGTAGATCAACAGGAGGTTAAGAAAGATCGA | 0.217 | 1.55 | 0.577 | 1.03 | 0.546 | 1.46 | 0.641 | 0.531 | 0.596 | 0.68
16 | CAAACTAGGTCACGATAGGTCAAAGTCGAATGAC | 5.83 | 8.21 | 5.31 | 6.9 | 1.01 | 6.14 | 9.76 | 7.74 | 6.05 | 7.79
17 | GCTGCTAGGTCAGTTTGGTCAGCTAACGGGTACG | 1.08 | 0.563 | -0.212 | 0.437 | 0.134 | 0.943 | 0.183 | 0.678 | -0.304 | 0.407
18 | CCTGCTAGGTCAACGGTCAGCTAAAGCAGCTCGC | 4.13 | 3.09 | 0.58 | 2.17 | 0.4 | 4 | 6.12 | 6.08 | 3.98 | 6.08
19 | TTACCAAGGTGAGCTGAGATCGTTGATCCAACTC | -0.243 | -0.689 | -0.907 | -0.704 | -1.18 | 0.12 | -0.0237 | 0.4 | -0.0278 | 0.278
20 | GCTTACGGGTCTAAGGTTATAGCATGAATAGAAT | 0.749 | 0.664 | -0.0717 | 1.2 | -0.249 | 2.66 | 3.28 | 4.67 | 3.06 | 4.64
21 | TCATATAGGTAATACAGGTGAAAGGCGGCATCTA | 1.01 | 1.22 | 0.706 | 0.93 | 0.000841 | 2.25 | 2.3 | 3.69 | 4.62 | 4.1
22 | TCTAGTTGGTCACGGAGGTCACAGACGACGGGTA | 3.38 | 3.46 | 1.88 | 3.32 | 0.321 | 4.34 | 3.91 | 4.32 | 3.41 | 3.8
23 | TAGCCTAGGTCATGTGCCAGTATACCACGCGAAC | 4.24 | 3.24 | 0.572 | 2.7 | 0.626 | 3.58 | 2.79 | 2.86 | 0.838 | 2.06
24 | CGAACTACGTCAGAACAGGACAGTGAAGGATGAT | -0.457 | -0.582 | -0.294 | -1.05 | -0.438 | -0.716 | 0.632 | -0.752 | -0.147 | -0.37
